Assay results as given in PubChem BioAssay (EPA / NIEHS).
The source made the active and inactive calls. How the source made its calls: active means hit-call score of the fitted dose curve at least 0.9, where 1 is the maximum; inactive means score below 0.9.

Experiments:
[1] = read-out: Interleukin-1 alpha (IL1a), IL1A (gene 3552); assay: BSK_KF3CT_IL1a: BioMAP Diversity Plus: KF3CT Assay for Interleukin-1 alpha (IL1a) Biomarker Activity (AID 2283070); settings: primary human keratinocytes with fibroblasts; actives raise or lower the signal
Procedure, shortened: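 Human keratinocyte plus foreskin fibroblast primary co-culture, sampled 24 h after chemical dosing. IL-1a measured by ELISA; responses fitted bidirectionally against DMSO baseline (negative control), so gain or loss of signal both count.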

[2] = read-out: TIMP metallopeptidase inhibitor 2 (TIMP2), TIMP2 (gene 7077); assay: BSK_KF3CT_TIMP2: BioMAP Diversity Plus: KF3CT Assay for TIMP metallopeptidase inhibitor 2 (TIMP2) Biomarker Activity (AID 2283071); settings: primary human keratinocytes with fibroblasts; actives raise or lower the signal
Procedure, shortened: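 Human primary keratinocyte/foreskin fibroblast co-culture dosed with chemical and sampled at 24 h. TIMP-2 levels quantified by ELISA; bidirectional fitting against DMSO negative control as baseline.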

[3] = read-out: Transforming growth factor beta 1 (TGFb1), TGFB1 (gene 7040); assay: BSK_KF3CT_TGFb1: BioMAP Diversity Plus: KF3CT Assay for Transforming growth factor beta 1 (TGFb1) Biomarker Activity (AID 2283072); settings: primary human keratinocytes with fibroblasts; actives raise or lower the signal
Procedure, shortened: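 Human keratinocyte plus foreskin fibroblast primary co-culture, dosed with chemical for 24 h. TGF-b1 quantified by ELISA. Activity fitted bidirectionally against DMSO negative control as baseline.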

[4] = read-out: C-C motif chemokine 2 (Homo sapiens) (UniProt P13500); assay: BSK_KF3CT_MCP1: BioMAP Diversity Plus: KF3CT Assay for Monocyte Chemoattractant Protein 1 (MCP1/CCL2) Biomarker Activity (AID 2283073); settings: primary human keratinocytes with fibroblasts; actives raise or lower the signal
Procedure, shortened: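 ELISA read-out of MCP-1, 24 h post-dose, in primary human skin keratinocytes co-cultured with fibroblasts. Parallel SRB staining monitors cytotoxicity; changes fitted both directions relative to DMSO.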

[5] = read-out: Matrix Metallopeptidase 9 (MMP9), MMP9 (gene 4318); assay: BSK_KF3CT_MMP9: BioMAP Diversity Plus: KF3CT Assay for Matrix Metallopeptidase 9 (MMP9) Biomarker Activity (AID 2283074); settings: primary human keratinocytes with fibroblasts; actives raise or lower the signal;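 on AC50: MMP9 protein level quantified by ELISA in the co-culture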
Procedure, shortened: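 Keratinocyte plus foreskin fibroblast human primary skin co-culture was dosed with chemical and MMP-9 was quantified by ELISA 24 h later. Bidirectional curve fitting used DMSO as negative control and activity baseline.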

[6] = read-out: urokinase plasminogen activator (uPA), PLAU (gene 5328); assay: BSK_KF3CT_uPA: BioMAP Diversity Plus: KF3CT Assay for urokinase plasminogen activator (uPA) Biomarker Activity (AID 2283075); settings: primary human keratinocytes with fibroblasts; actives raise or lower the signal
Procedure, shortened: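 Human keratinocyte plus foreskin fibroblast primary co-culture exposed to chemical for 24 h. uPA levels were quantified by ELISA, and activity was fitted bidirectionally against a DMSO negative-control baseline.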

[7] = read-out: CD40, CD40 (gene 958); assay: BSK_LPS_CD40: BioMAP Diversity Plus: LPS Assay for CD40 Biomarker Activity (AID 2283076); settings: primary human HUVEC with PBMC; actives raise or lower the signal
Procedure, shortened: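 In the LPS system of human endothelial cells with peripheral blood mononuclear cells, CD40 levels were read by ELISA 24 h post-treatment. Signal changes in either direction were fitted against the DMSO baseline, with parallel SRB protein staining.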

[8] = read-out: Interleukin-8 (IL8), CXCL8 (gene 3576); assay: BSK_LPS_IL8: BioMAP Diversity Plus: LPS Assay for Interleukin-8 (IL8) Biomarker Activity (AID 2283078); settings: primary human HUVEC with PBMC; actives raise or lower the signal
Procedure, shortened: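 ELISA read-out of IL-8 after 24 h chemical treatment of LPS-activated endothelial/PBMC human primary co-cultures. Changes either up or down relative to DMSO; overt cytotoxicity checked by sulforhodamine B staining in parallel wells.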

[9] = BSK_LPS_SRB: Viability Assessment in the BioMAP Diversity Plus: LPS Assay (AID 2283079); settings: primary human HUVEC with PBMC;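 further: total protein by sulforhodamine B absorbance as a cytotoxicity measure; measured one day after compound addition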
Procedure, shortened: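 SRB viability endpoint: cells fixed with 10% TCA, stained with 0.1% SRB, read at 560 nm, 24 h post-dose. HUVEC/PBMC co-culture; signal change in either direction scored relative to DMSO.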

[10] = read-out: Interleukin-1 alpha (IL1a), IL1A (gene 3552); assay: BSK_LPS_IL1a: BioMAP Diversity Plus: LPS Assay for Interleukin-1 alpha (IL1a) Biomarker Activity (AID 2283080); settings: primary human HUVEC with PBMC; actives raise or lower the signal
Procedure, shortened: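 Readout is IL-1a level by ELISA, 24 h post-dose, fitted as gain or loss relative to DMSO. System: LPS-activated human primary co-culture of vascular endothelium and peripheral blood mononuclear cells, with parallel SRB total-protein cytotoxicity.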

[11] = read-out: Monocyte Chemoattractant Protein-1 (MCP1), CCL2 (gene 6347); assay: BSK_LPS_MCP1: BioMAP Diversity Plus: LPS Assay for Monocyte Chemoattractant Protein-1 (MCP1) Biomarker Activity (AID 2283081); settings: primary human HUVEC with PBMC; actives raise or lower the signal;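 on AC50: secreted MCP-1 protein quantified by ELISA in culture supernatant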
Procedure, shortened: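 Secreted MCP-1 read by ELISA at 24 h post-dosing in an LPS-activated co-culture of endothelial cells with peripheral blood mononuclear cells. Fits run in both directions, DMSO as baseline; parallel SRB staining tracks overt cytotoxicity.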

[12] = BSK_LPS_PGE2: BioMAP Diversity Plus: LPS Assay for Prostaglandin E2 (PGE2) Biomarker Activity (AID 2283082); settings: primary human HUVEC with PBMC; actives raise or lower the signal
Procedure, shortened: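 HUVEC plus PBMC co-culture stimulated with LPS; secreted PGE2 quantified by ELISA 24 h after chemical dosing. Activity fitted bidirectionally against DMSO as negative control and baseline; parallel SRB total-protein staining served as cytotoxicity check.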

[13] = read-out: Macrophage colony-stimulating factor (MCSF), CSF1 (gene 1435); assay: BSK_LPS_MCSF: BioMAP Diversity Plus: LPS Assay for Macrophage colony-stimulating factor (MCSF) Biomarker Activity (AID 2283083); settings: primary human HUVEC with PBMC; actives raise or lower the signal
Procedure, shortened: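 Bidirectional fitting against DMSO was applied to M-CSF levels read by ELISA at 24 h post-dose. The system pairs human umbilical vein endothelium with peripheral blood mononuclear cells; parallel SRB staining tracked cytotoxicity.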

[14] = read-out: Tissue Factor, F3 (gene 2152); assay: BSK_LPS_TissueFactor: BioMAP Diversity Plus: LPS Assay for Tissue Factor Biomarker Activity (AID 2283084); settings: primary human HUVEC with PBMC; actives raise or lower the signal
Procedure, shortened: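 Compound was added to an endothelial cell/PBMC co-culture, and after 24 h tissue factor (CD142) was read by ELISA. Gain or loss of signal was fitted against a DMSO baseline, and parallel SRB staining (560 nm) tracked overt cytotoxicity.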

[15] = read-out: Tumor necrosis factor (Homo sapiens) (UniProt P01375); assay: BSK_LPS_TNFa: BioMAP Diversity Plus: LPS Assay for Tumour Necrosis Factor alpha (TNFa) Biomarker Activity (AID 2283085); settings: primary human HUVEC with PBMC; actives raise or lower the signal;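 on AC50: TNFa protein level quantified by ELISA in the co-culture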
Procedure, shortened: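 Human umbilical vein endothelial cells co-cultured with PBMC were exposed to test chemical and TNFa measured by ELISA 24 h after dosing. Bidirectional curve fitting was done relative to DMSO as negative control and baseline.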

[16] = read-out: Vascular cell adhesion molecule 1 (VCAM1), VCAM1 (gene 7412); assay: BSK_LPS_VCAM1: BioMAP Diversity Plus: LPS Assay for Vascular cell adhesion molecule 1 (VCAM1) Biomarker Activity (AID 2283086); settings: primary human HUVEC with PBMC; actives raise or lower the signal
Procedure, shortened: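 Human umbilical vein endothelial cells co-cultured with peripheral blood mononuclear cells under LPS stimulation were exposed to test chemical for 24 h. VCAM-1 levels were then measured by ELISA, with bidirectional curve fitting relative to DMSO as negative control and baseline.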

[17] = read-out: CD38, CD38 (gene 952); assay: BSK_SAg_CD38: BioMAP Diversity Plus: SAg Assay for CD38 Biomarker Activity (AID 2283087); settings: primary human HUVEC with PBMC; actives raise or lower the signal
Procedure, shortened: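 Fluorescence ELISA of cell-surface CD38 served as the read-out, with either increase or decrease fitted against DMSO controls. Cells were a human umbilical vein endothelium plus PBMC co-culture under SEB/TSST-1 stimulation, measured 24 h after dosing.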

[18] = read-out: CD40, CD40 (gene 958); assay: BSK_SAg_CD40: BioMAP Diversity Plus: SAg Assay for CD40 Biomarker Activity (AID 2283088); settings: primary human HUVEC with PBMC; actives raise or lower the signal
Procedure, shortened: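 CD40 is measured by fluorescence ELISA in an endothelial/PBMC primary human co-culture at 24 h post-dose. Fitting is bidirectional, DMSO baseline. Parallel SRB staining (560 nm) flags cytotoxicity.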

[19] = read-out: E-selectin (Homo sapiens) (UniProt P16581); assay: BSK_LPS_Eselectin: BioMAP Diversity Plus: LPS Assay for Eselectin Biomarker Activity (AID 2283077); settings: primary human HUVEC with PBMC; actives raise or lower the signal
Procedure, shortened: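 E-selectin ELISA on LPS-stimulated endothelial cell/PBMC co-cultures, read 24 h post-treatment; gains and losses fitted against DMSO. Parallel SRB staining (0.1% SRB after 10% TCA fixation, 560 nm) flags overt cytotoxicity.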

[20] = read-out: CD69, CD69 (gene 969); assay: BSK_SAg_CD69: BioMAP Diversity Plus: SAg Assay for CD69 Biomarker Activity (AID 2283089); settings: primary human HUVEC with PBMC; actives raise or lower the signal;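 on AC50: cell surface CD69 protein quantified by ELISA with fluorescence detection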
Procedure, shortened: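 Primary human vascular co-culture (umbilical vein endothelium with peripheral blood mononuclear cells) exposed to test chemical for 24 h. CD69 levels quantified by fluorescence ELISA; DMSO served as negative control for bidirectional fitting.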

Measured: AC50

Sequence of Tumor necrosis factor (Homo sapiens) (P01375 whole entry, looked up): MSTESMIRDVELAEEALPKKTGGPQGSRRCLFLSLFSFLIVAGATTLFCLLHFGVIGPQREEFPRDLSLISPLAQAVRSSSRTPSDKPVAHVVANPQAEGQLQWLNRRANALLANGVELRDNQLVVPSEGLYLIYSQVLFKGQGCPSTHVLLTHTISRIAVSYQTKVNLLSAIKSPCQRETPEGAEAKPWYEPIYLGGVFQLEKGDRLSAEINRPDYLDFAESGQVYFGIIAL
Sequence of E-selectin (Homo sapiens) (P16581 whole entry, looked up): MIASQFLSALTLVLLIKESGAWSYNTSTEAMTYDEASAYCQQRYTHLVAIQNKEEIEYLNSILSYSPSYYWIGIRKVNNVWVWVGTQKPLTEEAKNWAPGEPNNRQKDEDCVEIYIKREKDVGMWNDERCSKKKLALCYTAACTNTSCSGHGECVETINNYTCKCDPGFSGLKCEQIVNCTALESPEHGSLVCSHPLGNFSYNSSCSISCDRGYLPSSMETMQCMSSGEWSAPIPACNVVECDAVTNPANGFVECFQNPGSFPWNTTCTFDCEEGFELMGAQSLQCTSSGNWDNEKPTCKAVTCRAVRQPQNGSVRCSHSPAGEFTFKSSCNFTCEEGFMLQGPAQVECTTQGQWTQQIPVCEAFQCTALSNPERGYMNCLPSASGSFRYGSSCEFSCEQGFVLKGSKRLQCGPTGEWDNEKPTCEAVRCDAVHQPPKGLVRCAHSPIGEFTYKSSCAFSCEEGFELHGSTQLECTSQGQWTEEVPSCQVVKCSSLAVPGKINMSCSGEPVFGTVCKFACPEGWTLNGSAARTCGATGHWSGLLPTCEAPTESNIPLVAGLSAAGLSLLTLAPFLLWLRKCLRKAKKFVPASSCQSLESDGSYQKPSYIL

CCOP(=S)(OCC)SCSc1ccc(Cl)cc1
active: [1] 3.12 µM | [2] 0.533 µM | [3] 0.0592 µM | [5] 0.324 µM | [6] 0.0705 µM | [7] 20 µM | [10] 5.31 µM | [13] 18.7 µM | [16] 13.2 µM | [17] 20 µM | [18] 9.34 µM
inactive: [4] | [8] | [9] | [11] | [12] | [14] | [15]

CCCCc1ccccc1
not listed: [20]
inactive: all other assays above

CCCCN(CCCC)SN(C)C(=O)Oc1cccc2c1OC(C)(C)C2
active: [5] 13.8 µM | [7] 20 µM | [19] 30.8 µM | [8] 30.9 µM | [9] 28.4 µM | [10] 29.8 µM | [11] 30.9 µM | [13] 30.9 µM | [15] 35 µM | [16] 25.7 µM | [17] 31.4 µM | [18] 26.2 µM
inactive: [1] | [2] | [3] | [4] | [6] | [12] | [14]

O=P(Oc1ccccc1)(Oc1ccccc1)Oc1ccccc1
active: [7] 23.6 µM | [8] 30.6 µM | [9] 30.6 µM | [11] 30 µM | [13] 32.1 µM | [15] 3.97 µM | [16] 20 µM | [17] 31.7 µM | [18] 25.9 µM
inactive: [1] | [2] | [3] | [4] | [5] | [6] | [10] | [12] | [14]

O=P1(N(CCCl)CCCl)NCCCO1 (centres undefined)
inactive: all assays above

ClC1=C(Cl)C2(Cl)C3C(Cl)C(Cl)CC3C1(Cl)C2(Cl)Cl (centres undefined)
active: [1] 20 µM | [2] 26.8 µM | [3] 20 µM | [5] 13.3 µM | [6] 27.9 µM | [7] 14.9 µM | [19] 30.4 µM | [8] 34 µM | [9] 29.9 µM | [10] 26 µM | [11] 33.2 µM | [13] 27.9 µM | [14] 31.5 µM | [15] 32.7 µM | [16] 29.2 µM | [17] 29.7 µM | [18] 24.4 µM | [20] 27.5 µM
inactive: [4] | [12]

Nc1ccc([N+](=O)[O-])cc1Cl
inactive: all assays above
